# Menin MLL FP TR – displaces Texas Red mutant MLL peptide from human menin; O00255; Menin + Texas Red MLL mutant peptide, fluorescence polarization; Potency, µM (top dose mostly 61.6 µM), hits mostly inhibitors; actives 0.23% (n = 270,000); AID 1768; active = well fitted inhibition curve with a large enough effect in the polarisation, with a control signal flat, not every such curve was filed as active; inconclusive = small, poorly fitted or top-dose-only effect, or effect the other way, or a change in a side signal; inactive = no such curve, though single readings can be large or run the other way; the % refers to the polarisation
# Menin-MLL FL inh – displaces fluorescein MLL peptide from human menin | AID 1766 | FP activity change, % at 61.4 µM | 290,000 tested, under 10 active | Fluorescence polarization, fluorescein-MLL peptide displacement from menin; active = well fitted curve in the direction sought with a large enough effect in the polarisation, not every such curve was filed as active; inconclusive = small, poorly fitted or top-dose-only effect, or effect the other way, or a change in a side signal; inactive = no such curve, though single readings can be large or run the other way; the % refers to the polarisation
# CXXC DNA block – blocks binding of human MLL CXXC domain to DNA; Q03164; MLL-CXXC / FITC-HOXA9 DNA fluorescence polarization; Potency, µM (top dose mostly 115 µM), most hits filed as inhibitors; actives 0.037% (n = 290,000); AID 2662; active = well fitted inhibition curve with a large enough effect in the polarisation, with a control signal flat, not every such curve was filed as active; inconclusive = small, poorly fitted or top-dose-only effect, or effect the other way, or a change in a side signal; inactive = no such curve, though single readings can be large or run the other way; the % refers to the polarisation
#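 Purified MLL-CXXC (added from a 7 uM solution) was preincubated 5 min at ambient with pinned compounds in 50 mM Tris-HCl pH 7.5, 50 mM NaCl, 1 mM DTT, 0.05% BSA. Fluorescein-labeled HOX-A9 DNA (50 nM solution) followed, 30 min, then polarization read.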
# GAA inh – blocks human lysosomal alpha-glucosidase; P10253; purified human GAA, 4-MU-alpha-glucoside fluorescence; Potency, µM (doses to about 76.9 µM), actives largely listed as inhibitors; actives 0.005% (n = 200,000); AID 1466
#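 Activity normalized between no-enzyme (basal) and enzyme-only wells. Conditions: 4 nM human enzyme, 400 uM fluorogenic substrate, citrate/phosphate pH 5.0 with Tween-20, 20 min room temperature, compounds up to 77 uM.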
# aGlu spleen mod – inhibits or activates alpha-glucosidase in human spleen homogenate. P10253. human spleen homogenate, 4-MU-alpha-glucoside fluorescence. Potency, µM (titrated, usually from 79.9 µM), hits mostly inhibitors. actives 0.006% (n = 240,000). AID 2112
#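 Enzyme source: human spleen homogenate, 1 ug/well. Buffer 50 mM citric acid/K phosphate pH 5.0, 0.01% Tween-20. 4-MU-alpha-glucoside 1 mM; 37 C x 40 min; NaOH/glycine stop; fluorescence.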
# GAA glycogen mod – GAA glycogen-cleavage inhibition or activation. Potency, µM (series often up to 76.4 µM), actives largely listed as inhibitors. P10253. actives 0.38% (n = 300,000). recombinant GAA, glycogen substrate, Amplex Red glucose oxidase fluorescence. AID 2100;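 also: the screen sought inhibitors and activators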
#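 Recombinant human enzyme (4 nM); glycogen substrate; 37 C, 40 min, pH 5.0. Readout: coupled glucose oxidase/Amplex Red fluorescence.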
# A number is an active result; – = inactive; ? = inconclusive; · = no result shown. A selection: hits, their analogues and other compounds. The true share with any hit is near 0.45%. Unless noted, calls follow the shape of the dose curve; as a rule, active = well fitted curve in the direction sought with a large enough effect; inconclusive = small, poorly fitted or top-dose-only effect, or another doubt; inactive = no such curve, though single readings can be large; an effect the other way counts as inactive or inconclusive.
SMILES,Menin MLL FP TR,Menin-MLL FL inh,CXXC DNA block,GAA inh,aGlu spleen mod,GAA glycogen mod
Nc1ccc(N2CCOCC2)c2nonc12,?,–,–,–,–,7µM
Cc1c(N=Cc2ccc[nH]2)c(=O)n(-c2ccccc2)n1C,–,–,–,–,–,22.4µM
Cc1ccc(NC(=S)NNC(=S)NCc2ccccc2)cc1,?,–,–,–,–,31.6µM
COc1ccc(-c2nnn(CC(=O)c3c[nH]c4ccccc34)n2)cc1OC,?,–,–,?,–,–
COc1ccc(COC(=O)C2=C(C)NC(=O)NC2c2cccc(OC)c2OC)cc1 (stereo not given),–,–,–,·,·,39.8µM
Cc1ccc(OCCn2cc(C(=S)N3CCCC3)c3ccccc32)cc1C,–,–,–,–,–,–
C=CCNC(=S)Nc1ccc(C(N)=O)cc1,–,–,–,–,–,–
Nc1cc(S(=O)(=O)c2ccc(O)c(N)c2)ccc1O,·,–,–,·,–,7.9µM
CC(C)c1ccc(NC(=S)Nc2cccc3ccccc23)cc1,–,–,–,·,·,40µM
Oc1ccc(/C=N/N2CCCCC2)c(O)c1,–,–,–,·,·,11µM
CCOC(=O)N1CCN(C(=O)Nc2sc3nc4n(c(=O)c3c2C)CCC(C)CC4)CC1 (stereo not given),?,?,–,–,–,31.6µM
CS(=O)(=O)N1CCC2(CC1)CN(C(=O)Nc1cccc(F)c1)C2,–,–,·,·,–,·
CC(C)NC(=O)N1CC[C@@]2(CCCN(S(C)(=O)=O)C2)C1,–,–,·,·,–,·
COc1ccc(CCNC(=O)c2cc3sccc3n2Cc2ccc(Cl)cc2)cc1OC,·,·,·,·,·,–
CCN(CC)C1=CC2=CC(=C(C#N)C#N)CCC2CC1 (stereo not given),?,?,?,–,–,–
CCOc1ccc2nc3cc(NCc4ccc(OC)cc4)ccc3c(N)c2c1,11µM,?,–,·,·,–
CCCCOc1ccc(-c2nnn(CC(=O)c3c[nH]c4ccccc34)n2)cc1,8.9µM,–,–,–,–,–
Cc1cccn2c(=O)c(C=Nc3c(C)n(C)n(-c4ccccc4)c3=O)c(N3CCCC3)nc12,–,–,–,–,–,11.2µM
O=C(c1ccccc1)N1N=C(c2ccccc2O)CC1c1ccccc1 (stereo not given),28µM,–,?,·,·,–
CCOc1ccc(-c2cnc(NCc3ccc(C(F)(F)F)cc3)n2C)cc1,·,·,·,·,·,32µM
Nc1nc(N2CCN(C(c3ccccc3)c3ccccc3)CC2)n[nH]1,–,–,–,–,–,?
COc1cc(C2Nc3ccc4ncccc4c3C3=C2C(=O)CC(C)(C)C3)cc(OC)c1O (stereo not given),·,–,–,–,–,25µM
Cc1ccc(NC(=O)CCSc2nc(-c3ccco3)cc(C(F)(F)F)n2)cc1F,·,·,·,·,·,–
CCOC(=O)c1c(C)[nH]c(C=Nc2ccc(OC)cc2)c1O,?,–,?,–,–,8.9µM
Cc1ccc(SCC(=O)Nc2ccc(S(=O)(=O)Nc3ncccn3)cc2)cc1,?,–,–,–,–,–
SMILES,Menin MLL FP TR,Menin-MLL FL inh,CXXC DNA block,GAA inh,aGlu spleen mod,GAA glycogen mod
Cc1cccc(S(=O)(=O)c2cn(Cc3ccccc3)c3cc(N4CCC(C)CC4)c(F)cc3c2=O)c1,·,·,·,·,·,–
Cc1c(C(=O)Nc2ccccc2)sc2nc(-c3cc4cc(Cl)ccc4oc3=O)[nH]c(=O)c12,·,·,·,·,·,–
CC1CCC(=NNc2ccc(C(F)(F)F)cc2[N+](=O)[O-])CC1 (stereo not given),–,–,–,–,–,–
Cc1c(N=Cc2c(O)n(C)c(=O)c3ccccc23)c(=O)n(-c2ccccc2)n1C,?,–,?,?,–,–
Cc1c(N=Cc2cc3c(cc2Cl)OCO3)c(=O)n(-c2ccccc2)n1C,–,–,–,–,–,?
Cn1c(-c2cccc([N+](=O)[O-])c2)cnc1NCc1cccc([N+](=O)[O-])c1,–,–,–,–,–,22µM
COc1cccc(C(=O)/C=C/Nc2cc(C)ccc2O)c1,?,–,–,–,–,28.2µM
Cc1ccc(C(=O)NC(=S)NNC(=O)CC#N)cc1,–,–,–,?,–,11.1µM
C1CCN(C2CCN(c3nc4nonc4nc3N3CCSCC3)CC2)C1,–,–,–,–,–,–
Cc1cccc(-c2cc(C(=O)Nc3ccc4c(c3)OCCO4)c3ccccc3n2)c1,–,–,–,–,–,–
COc1ccc(OCc2cc(C(=O)N3CCCC(O)C3)no2)c2ccccc12 (stereo not given),·,·,–,·,·,–
N#CC12COC3(CCCCC3C1(C#N)C#N)OC2=N (stereo not given),·,?,–,·,–,–
CCS(=O)(=O)CCSc1nc2ccccc2o1,–,–,–,–,–,–
Cc1cccc(NC(=O)CSc2nnc(-c3cccs3)o2)c1,·,·,·,·,·,–
COc1cc(CN2CCN(c3cccc(C)c3C)CC2)cc(OC)c1O,–,–,–,–,–,28µM
CC1(C)Cc2c(cnn2-c2ccc(F)cc2)C(NC(=O)CCc2ccncc2)C1 (stereo not given),–,–,–,·,·,28.2µM
Cc1cc(C)nc(SCC(=O)Nc2ccc(S(=O)(=O)Nc3ncccn3)cc2)n1,–,?,–,–,–,3.5µM
Cn1cc(CCC(=O)NC2CC(C)(C)Cc3c2cnn3-c2ccc(F)cc2)cn1 (stereo not given),–,–,–,·,·,·
CCOC(=O)c1cc(-c2ccc(N)cc2)sc1N,?,–,–,?,–,14µM
Cc1cc(N/N=C/c2cccc(Cl)c2)nc(-n2nc(C)cc2C)n1,·,–,–,·,–,–
O=C(Cn1c(=O)oc2cc(S(=O)(=O)N3CCCC3)ccc21)Nc1ccc(C(F)(F)F)cc1,25µM,–,–,–,–,–
Cc1ccc(C)c(CN2C(=O)c3ccccc3S(=O)c3ccc(C(=O)NCc4ccco4)cc32)c1 (stereo not given),·,·,·,·,·,–
O=C(NC(=S)NNC(=O)c1cccs1)c1ccco1,–,–,–,–,–,28µM
CCCNC(=O)Cn1c(=O)/c(=C\c2ccc(-c3ccc([N+](=O)[O-])cc3)o2)s/c1=C\C(=O)C(C)(C)C,18µM,?,–,–,–,–
Cn1c(=O)c2[nH]c(Nc3ccccc3)nc2n(C)c1=O,–,–,–,–,–,7.1µM
SMILES,Menin MLL FP TR,Menin-MLL FL inh,CXXC DNA block,GAA inh,aGlu spleen mod,GAA glycogen mod
CCOc1cc(CNc2ncc(-c3ccc(OC)cc3)n2C)ccc1O,–,–,–,–,–,22µM
CCCCC[C@H](O)/C=C/[C@@H]1[C@@H](C/C=C\CCCC(=O)O)[C@H](O)C[C@H]1O,–,–,·,·,–,·
CCn1c(=O)sc2cc(NS(=O)(=O)c3ccc(F)c(C)c3)ccc21,·,·,·,·,·,–
Cc1c(NC(=S)N/N=C/c2ccc(O)cc2)c(=O)n(-c2ccccc2)n1C,–,–,–,?,–,7µM
O=C(NNC(=S)NCCc1ccccc1)c1ccc(Br)s1,?,–,–,–,–,35µM
O=C(Nc1cccc(O)c1)c1cc(-c2ccccc2Cl)on1,?,–,–,·,·,–
